From PubChem BioAssay (NCI)
The panel holds about 83,000 compounds, 20% with a hit somewhere; the sample as a whole holds those more often.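 The endpoint reported here, percent growth, reads 100 for growth as untreated, 0 for no net growth and -100 for all cells dead.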 Calls of active or inactive are those of the source. Rule for the calls: active = growth percent below 10; inactive = the rest.

Experiments:
Test in all cases: NCI-60 one-dose screen, 48 h (100 = growth as untreated, 0 = no growth, -100 = all killed)
Conditions in all cases: 10 µM unless noted
K-562 leukemia = test system: K-562 leukemia
MALME-3M melanoma = test system: MALME-3M melanoma
MDA-MB-231 breast = test system: MDA-MB-231 breast
RXF 393 renal = test system: RXF 393 renal
SF-268 CNS = test system: SF-268 CNS
SF-295 CNS = test system: SF-295 CNS
SF-539 CNS = test system: SF-539 CNS
UACC-257 melanoma = test system: UACC-257 melanoma
M14 melanoma = test system: M14 melanoma
HCT-15 colon = test system: HCT-15 colon
HT29 colon = test system: HT29 colon
SNB-75 CNS = test system: SNB-75 CNS
SNB-19 CNS = test system: SNB-19 CNS
U251 CNS = test system: U251 CNS
PC-3 prostate = test system: PC-3 prostate
UACC-62 melanoma = test system: UACC-62 melanoma
SK-MEL-28 melanoma = test system: SK-MEL-28 melanoma
SK-MEL-2 melanoma = test system: SK-MEL-2 melanoma
SK-MEL-5 melanoma = test system: SK-MEL-5 melanoma
LOX IMVI melanoma = test system: LOX IMVI melanoma

Measured: growth

COc1ccc(Cc2nn(CC(=O)N/N=C/c3ccc(Cl)cc3)c(=O)c3c(C)noc23)cc1
inactive: K-562 leukemia 96.3% | MALME-3M melanoma 95% | MDA-MB-231 breast 76.2% | RXF 393 renal 77.7% | SF-268 CNS 83.9% | SF-295 CNS 69.3% | SF-539 CNS 58.7% | UACC-257 melanoma 90.9% | M14 melanoma 89.9% | HCT-15 colon 88.3% | HT29 colon 92.4% | SNB-19 CNS 67.5% | U251 CNS 71.4% | PC-3 prostate 78.9% | UACC-62 melanoma 99.2% | SK-MEL-28 melanoma 97.9% | SK-MEL-2 melanoma 90.8%
active: SNB-75 CNS -4.27%

Cc1ccc(CNS(=O)(=O)/N=C2\NC(=O)NC2=C(Cl)Cl)cc1
inactive: K-562 leukemia 27.7% | MALME-3M melanoma 94.7% | MDA-MB-231 breast 40.3% | RXF 393 renal 96.9% | SF-268 CNS 61.8% | UACC-257 melanoma 60.2% | M14 melanoma 87.2% | HCT-15 colon 95.3% | HT29 colon 15.7% | SNB-19 CNS 46.9% | U251 CNS 39.1% | PC-3 prostate 38.9% | UACC-62 melanoma 77.3% | SK-MEL-28 melanoma 83.8% | SK-MEL-2 melanoma 28.8%
active: SF-295 CNS 4.1% | SF-539 CNS 1.74% | SNB-75 CNS -2.97%

c1ccc(CNc2ncnc3ccc(-c4cnc5[nH]ncc5c4)cc23)cc1
inactive: MALME-3M melanoma 103% | MDA-MB-231 breast 63.7% | RXF 393 renal 33.8% | SF-268 CNS 58.2% | SF-295 CNS 74.1% | SF-539 CNS 69.9% | UACC-257 melanoma 95.4% | M14 melanoma 94.8% | HCT-15 colon 77% | HT29 colon 70.6% | SNB-75 CNS 54.5% | SNB-19 CNS 72.7% | U251 CNS 81.6% | PC-3 prostate 70.3% | SK-MEL-5 melanoma 88.4% | UACC-62 melanoma 76% | LOX IMVI melanoma 52.7% | SK-MEL-28 melanoma 82.7% | SK-MEL-2 melanoma 81.6%

CCOc1ccc2nc(NC(=O)c3ccc(C(F)(F)F)cc3)sc2c1
inactive: K-562 leukemia 108% | MALME-3M melanoma 112% | MDA-MB-231 breast 106% | RXF 393 renal 114% | SF-268 CNS 106% | SF-295 CNS 111% | SF-539 CNS 105% | UACC-257 melanoma 107% | M14 melanoma 107% | HCT-15 colon 100% | HT29 colon 97.9% | SNB-75 CNS 102% | SNB-19 CNS 101% | U251 CNS 100% | PC-3 prostate 108% | UACC-62 melanoma 99.1% | SK-MEL-28 melanoma 105% | SK-MEL-2 melanoma 103%

Cn1c(SCC(=O)c2cccs2)nc2ccccc2c1=O
inactive: K-562 leukemia 78.5% | MALME-3M melanoma 102% | MDA-MB-231 breast 88.2% | RXF 393 renal 107% | SF-268 CNS 92.7% | SF-295 CNS 107% | SF-539 CNS 94.6% | UACC-257 melanoma 93.4% | M14 melanoma 97.8% | HCT-15 colon 91.1% | HT29 colon 106% | SNB-75 CNS 88.7% | SNB-19 CNS 102% | U251 CNS 97.5% | PC-3 prostate 90.3% | UACC-62 melanoma 92.6% | SK-MEL-28 melanoma 105% | SK-MEL-2 melanoma 98%

COc1ccc(NC2=CC(=O)C(C)=C(C)C2=O)cc1
inactive: K-562 leukemia 66.6% | MALME-3M melanoma 89.9% | MDA-MB-231 breast 83.8% | RXF 393 renal 102% | SF-268 CNS 101% | SF-295 CNS 105% | SF-539 CNS 105% | UACC-257 melanoma 45.4% | M14 melanoma 95.6% | HCT-15 colon 89% | HT29 colon 109% | SNB-75 CNS 123% | SNB-19 CNS 99.2% | U251 CNS 92% | PC-3 prostate 71.5% | UACC-62 melanoma 95.4% | SK-MEL-28 melanoma 99.4% | SK-MEL-2 melanoma 81.8%

CC(C)Sc1nc(Nc2ccc(S(N)(=O)=O)cc2)c(C#N)c(-c2ccc(F)cc2)n1
inactive: K-562 leukemia 36.3% | MALME-3M melanoma 14.8% | MDA-MB-231 breast 38.6% | SF-268 CNS 39.1% | UACC-257 melanoma 93.3% | M14 melanoma 17.9% | HCT-15 colon 43.5% | PC-3 prostate 40.9% | SK-MEL-5 melanoma 54.3% | UACC-62 melanoma 46.5% | SK-MEL-28 melanoma 78% | SK-MEL-2 melanoma 92.5%

CCOC(=O)c1sc(N)c(C(=O)OCC)c1C
inactive: K-562 leukemia 53.2% | MALME-3M melanoma 74% | MDA-MB-231 breast 37.4% | RXF 393 renal 29.9% | SF-268 CNS 42.7% | SF-295 CNS 81.5% | SF-539 CNS 38.1% | UACC-257 melanoma 78.3% | M14 melanoma 78% | HCT-15 colon 45.4% | HT29 colon 43.4% | SNB-75 CNS 36% | SNB-19 CNS 71.7% | U251 CNS 44.2% | PC-3 prostate 54.4% | SK-MEL-28 melanoma 78.8% | SK-MEL-2 melanoma 75.2%

COc1cccc(NC2=CC(=O)C(C)=C(C)C2=O)c1
inactive: K-562 leukemia 12.5% | MALME-3M melanoma 101% | MDA-MB-231 breast 41.4% | RXF 393 renal 55.8% | SF-268 CNS 74.5% | SF-295 CNS 105% | SF-539 CNS 21.7% | UACC-257 melanoma 54.7% | M14 melanoma 97% | HCT-15 colon 91.9% | HT29 colon 98.3% | SNB-75 CNS 99.8% | SNB-19 CNS 97.7% | U251 CNS 95.1% | PC-3 prostate 36.3% | UACC-62 melanoma 91.8% | SK-MEL-28 melanoma 96.5% | SK-MEL-2 melanoma 83.6%

C#Cc1nc(C2=C(C)C(OC(C)=O)/C(=N/OC(C)=O)C2)cs1 (stereo unspecified)
active: MALME-3M melanoma -46.5% | MDA-MB-231 breast -69.9% | RXF 393 renal -19.5% | SF-268 CNS -42.6% | SF-295 CNS -89.8% | SF-539 CNS -90.9% | HCT-15 colon -11.2% | HT29 colon -14.1% | SNB-75 CNS -89% | U251 CNS -13.9% | PC-3 prostate -11.1%
inactive: K-562 leukemia 15.4% | UACC-257 melanoma 85.5% | M14 melanoma 69.2% | SNB-19 CNS 78.4% | SK-MEL-5 melanoma 89.7% | SK-MEL-28 melanoma 101% | SK-MEL-2 melanoma 92.8%

COc1ccc(NC2=C(Cl)C(=O)C(C)=C(C)C2=O)cc1OC
inactive: K-562 leukemia 60% | MALME-3M melanoma 99.7% | MDA-MB-231 breast 44.9% | RXF 393 renal 108% | SF-268 CNS 93.5% | SF-295 CNS 101% | SF-539 CNS 94.7% | UACC-257 melanoma 95.1% | M14 melanoma 95.7% | HCT-15 colon 96.1% | HT29 colon 101% | SNB-75 CNS 126% | SNB-19 CNS 84.7% | U251 CNS 77.7% | PC-3 prostate 67.9% | UACC-62 melanoma 81.2% | SK-MEL-28 melanoma 108% | SK-MEL-2 melanoma 83.7%

CCOC(=O)c1sc(NCC(=O)Nc2cccc([N+](=O)[O-])c2)c(C(=O)OCC)c1C
active: K-562 leukemia 5.97% | MALME-3M melanoma -63.7% | MDA-MB-231 breast -24.5% | RXF 393 renal -74% | SF-268 CNS -25% | SF-295 CNS -77.5% | SF-539 CNS -35.1% | UACC-257 melanoma -6.79% | M14 melanoma -73% | HCT-15 colon 2.01% | HT29 colon -42.7% | SNB-75 CNS -37.6% | SNB-19 CNS -6.96% | U251 CNS -7.36% | PC-3 prostate -9.82% | UACC-62 melanoma -72.4% | SK-MEL-28 melanoma -30.9% | SK-MEL-2 melanoma -24%

CSc1ccc2c(c1)N(C(=O)/C(C#N)=C/c1c[nH]c3ccccc13)c1ccccc1S2
active: SF-539 CNS 7.54% | SNB-75 CNS 8.61%
inactive: K-562 leukemia 16.4% | MALME-3M melanoma 55.7% | MDA-MB-231 breast 53.2% | RXF 393 renal 38.8% | SF-268 CNS 55.8% | SF-295 CNS 15% | UACC-257 melanoma 57% | M14 melanoma 29.5% | HCT-15 colon 27.3% | HT29 colon 12.2% | SNB-19 CNS 41% | U251 CNS 42.1% | PC-3 prostate 28.8% | UACC-62 melanoma 41.8% | SK-MEL-28 melanoma 58.5% | SK-MEL-2 melanoma 35.6%

COc1ccc(/C=C2\SC(=Nc3cc(C)[nH]n3)NC2=O)cc1
inactive: K-562 leukemia 101% | MALME-3M melanoma 89.6% | MDA-MB-231 breast 95.4% | RXF 393 renal 80.7% | SF-268 CNS 95.8% | SF-295 CNS 86.3% | SF-539 CNS 95.8% | UACC-257 melanoma 98.7% | M14 melanoma 98.1% | HCT-15 colon 84.2% | HT29 colon 107% | SNB-75 CNS 95.2% | SNB-19 CNS 90.8% | U251 CNS 98.1% | PC-3 prostate 81% | SK-MEL-5 melanoma 95.7% | SK-MEL-28 melanoma 85% | SK-MEL-2 melanoma 121%

COc1cc(/C=C/C(=O)c2ccc(F)cc2)ccc1Oc1nc(NCCO)nc(N2CCOCC2)n1
active: K-562 leukemia 6.99%
inactive: MALME-3M melanoma 78.8% | MDA-MB-231 breast 86.7% | RXF 393 renal 108% | SF-268 CNS 81% | SF-295 CNS 93.2% | SF-539 CNS 88.2% | UACC-257 melanoma 98.3% | M14 melanoma 84% | HCT-15 colon 39.2% | HT29 colon 53.5% | SNB-75 CNS 92.2% | SNB-19 CNS 69.4% | U251 CNS 44.1% | PC-3 prostate 70.8% | SK-MEL-5 melanoma 82.1% | SK-MEL-28 melanoma 91.3% | SK-MEL-2 melanoma 93.9%

COc1ccc(CNS(=O)(=O)/N=C2\NC(=O)NC2=C(Cl)Cl)cc1
inactive: K-562 leukemia 13% | MALME-3M melanoma 76% | MDA-MB-231 breast 22.1% | RXF 393 renal 39.6% | SF-268 CNS 59.6% | UACC-257 melanoma 54.4% | M14 melanoma 25.2% | HCT-15 colon 56.1% | SNB-19 CNS 30% | U251 CNS 14.8% | PC-3 prostate 28% | SK-MEL-28 melanoma 48.7% | SK-MEL-2 melanoma 29.1%
active: SF-295 CNS -22.9% | SF-539 CNS -6.36% | HT29 colon 8.17% | SNB-75 CNS -23.1%
